Records with an inconclusive call do not appear. Entries that show only a call come without a potency. Active and inactive are the calls of the source. Unless noted, calls follow the shape of the dose curve; as a rule, active = well fitted curve in the direction sought with a large enough effect; inconclusive = small, poorly fitted or top-dose-only effect, or another doubt; inactive = no such curve, though single readings can be large; an effect the other way counts as inactive or inconclusive.
Key:
[1] = Cytometric Cell-Based qHTS for Inhibitors of the mTORC1 Signaling Pathway in MEF (Tsc2-/-, p53-/-) Cells (AID 2660);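 also: percent of cells above a phospho-rpS6 to PI ratio cutoff in each well; series mostly up to about 38 µM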
Method in brief: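 Tsc2-/-, p53-/- MEFs (empty vector) exposed to compound 24 h at 37 C, fixed, stained with Alexa-488 anti-phospho-rpS6 Ser235/236 and propidium iodide. Acumen laser scanning; phospho-S6/PI ratio thresholded against 7.5 nM rapamycin, reported as % positive cells.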

[2] = High Content Imaging Cell-Based qHTS for Inhibitors of the mTORC1 Signaling Pathway in MEF (Tsc2-/-, p53-/-) Cells (AID 2666);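 also: percent of cells scored positive for phospho-rpS6 Ser235/236 immunostaining by imaging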
Method in brief: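 Read-out: % positive cells per well, with thresholds from highest- and lowest-signal wells, based on phospho-rpS6 (Ser235/236) intensity normalized to Hoechst nuclear stain. Cells: Tsc2-/-, p53-/- MEFs carrying empty vector; compound 24 hrs, 37 degree Celsius.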

[3] = High Content Imaging Cell-Based qHTS for Inhibitors of the mTORC1 Signaling Pathway in MEF Cells (AID 2667);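 also: Tsc2-/- p53-/- MEFs stably re-expressing wild-type Tsc2 exposed 24 h; series mostly up to about 38 µM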
Method in brief: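 MEF (Tsc2-/-, p53-/-, WT Tsc2 re-expressed); cpd 24 h, 37 °C; PFA fix; Alexa-488 anti-p-rpS6 Ser235/236, PI, Hoechst; IN Cell imaging; Hoechst/Alexa-488 intensity ratio; % active cells, thresholds set from rapamycin and DMSO wells.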

[4] = Cytometry Cell-Based qHTS for Inhibitors of the mTORC1 Signaling Pathway in MEF cells (AID 2668);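 also: Tsc2-/- p53-/- mouse embryonic fibroblasts stably re-expressing wild-type Tsc2; percent cells positive for phospho-rpS6 Ser235/236 relative to propidium iodide stain; series mostly up to about 38 µM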
Method in brief: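 MEFs (Tsc2-/-, p53-/- stably expressing WT Tsc2) treated 24 h at 37 degree Celsius, fixed, stained with Alexa-488 anti-phospho-rpS6 Ser235/236 and propidium iodide; Acumen laser scanning. Reported as % positive cells, phospho-S6 normalized to PI.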

[5] = target: DNA polymerase III PolC-type (Bacillus subtilis (strain 168)) (UniProt P13267); assay: qHTS Validation Assay for the Inhibitors of DNA Replication in Gram-Positive Bacteria (AID 485295); also: potency is read from the fitted curve at half-maximal effect
Sequence of DNA polymerase III PolC-type (Bacillus subtilis (strain 168)) (P13267 whole entry, looked up): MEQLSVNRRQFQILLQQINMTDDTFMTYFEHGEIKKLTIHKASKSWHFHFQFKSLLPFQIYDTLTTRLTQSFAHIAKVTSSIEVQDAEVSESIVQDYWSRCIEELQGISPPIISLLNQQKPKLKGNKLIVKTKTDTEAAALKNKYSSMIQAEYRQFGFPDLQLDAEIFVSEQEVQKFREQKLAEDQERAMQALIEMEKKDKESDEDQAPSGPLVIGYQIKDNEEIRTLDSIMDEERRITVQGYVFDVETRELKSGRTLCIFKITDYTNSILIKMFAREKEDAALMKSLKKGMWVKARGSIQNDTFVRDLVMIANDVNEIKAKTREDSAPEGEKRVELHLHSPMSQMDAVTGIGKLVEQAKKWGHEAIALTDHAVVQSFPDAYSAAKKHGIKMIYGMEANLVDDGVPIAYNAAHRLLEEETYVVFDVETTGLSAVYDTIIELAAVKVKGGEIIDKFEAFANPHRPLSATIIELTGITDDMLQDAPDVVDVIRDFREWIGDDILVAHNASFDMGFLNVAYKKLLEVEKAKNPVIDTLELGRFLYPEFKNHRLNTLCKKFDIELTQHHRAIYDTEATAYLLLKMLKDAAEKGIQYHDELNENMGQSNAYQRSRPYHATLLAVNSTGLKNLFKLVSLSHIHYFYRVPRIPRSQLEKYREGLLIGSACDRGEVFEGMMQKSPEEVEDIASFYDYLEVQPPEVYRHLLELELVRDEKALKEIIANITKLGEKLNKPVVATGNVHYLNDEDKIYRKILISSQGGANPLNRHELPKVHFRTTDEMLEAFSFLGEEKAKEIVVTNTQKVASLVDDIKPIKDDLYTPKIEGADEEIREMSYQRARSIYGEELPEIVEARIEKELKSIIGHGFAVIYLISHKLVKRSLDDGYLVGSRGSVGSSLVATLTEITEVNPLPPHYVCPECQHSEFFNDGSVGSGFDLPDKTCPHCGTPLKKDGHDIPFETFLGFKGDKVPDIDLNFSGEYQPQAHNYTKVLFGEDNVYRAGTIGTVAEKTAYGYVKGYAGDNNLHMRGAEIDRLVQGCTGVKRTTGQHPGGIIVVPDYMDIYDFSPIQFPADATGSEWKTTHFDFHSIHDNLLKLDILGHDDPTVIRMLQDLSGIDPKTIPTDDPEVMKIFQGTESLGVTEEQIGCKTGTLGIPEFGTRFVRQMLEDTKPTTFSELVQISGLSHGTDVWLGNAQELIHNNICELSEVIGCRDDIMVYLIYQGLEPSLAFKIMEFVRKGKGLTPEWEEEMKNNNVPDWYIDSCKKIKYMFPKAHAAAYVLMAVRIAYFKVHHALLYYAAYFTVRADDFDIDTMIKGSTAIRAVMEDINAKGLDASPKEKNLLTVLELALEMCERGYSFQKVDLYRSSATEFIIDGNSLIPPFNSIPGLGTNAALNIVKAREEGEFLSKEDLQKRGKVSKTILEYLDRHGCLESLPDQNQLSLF
Method in brief: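 Reconstituted B. subtilis Pol III holoenzyme (PolC, beta clamp, SSB, primase) preincubated with compound, then M13Gori single-stranded circular template with dNTPs/NTPs added; room temperature reaction. Stopped with EDTA/PicoGreen; dsDNA fluorescence read, EDTA as full-inhibition control.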

[6] = target: Tumor susceptibility gene 101 protein (Homo sapiens) (UniProt Q99816); assay: qHTS Validation Assay for Iinhibitors of HIV-1 Budding by Blocking the Interaction of PTAP/TSG101 (AID 485342; calls by dose curve)
Sequence of Tumor susceptibility gene 101 protein (Homo sapiens) (Q99816 whole entry, looked up, the tested form may be a part): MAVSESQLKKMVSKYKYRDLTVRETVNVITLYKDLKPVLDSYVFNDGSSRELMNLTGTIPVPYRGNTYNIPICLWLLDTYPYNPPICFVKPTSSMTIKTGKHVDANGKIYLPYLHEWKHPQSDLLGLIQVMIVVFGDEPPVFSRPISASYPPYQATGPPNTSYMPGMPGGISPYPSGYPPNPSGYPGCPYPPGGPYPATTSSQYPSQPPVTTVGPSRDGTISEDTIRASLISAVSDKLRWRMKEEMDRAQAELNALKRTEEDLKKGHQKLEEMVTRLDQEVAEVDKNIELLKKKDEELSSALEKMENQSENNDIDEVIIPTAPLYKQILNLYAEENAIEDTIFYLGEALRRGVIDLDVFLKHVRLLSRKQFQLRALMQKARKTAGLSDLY
Method in brief: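 Tsg101 binding domain (10 uM) with FITC-labeled PTAP peptide (50 nM) in HEPES pH 7.5 buffer, 20 min at r.t. with compounds. Binding measured by fluorescence polarization.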

[7] = qHTS Validation Assay to Find Inhibitors of Chronic Active B-Cell Receptor Signaling (AID 485345; active = well fitted curve in the direction sought with a large enough effect in the main read-out, with a control signal flat, not every such curve was filed as active)
Method in brief: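 TMD8 ABC-DLBCL cells with dox-inducible green luciferase–IκBα fusion and red native luciferase; compounds 46 uM–3 nM, 4 h at 37C with doxycycline in 0.5% FBS IMDM. Green/red ratio normalized to basal and 10 uM MG-132.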

[8] = target: Beta-2 adrenergic receptor (Homo sapiens) (UniProt P07550); assay: qHTS validation assay of beta-arrestin-biased ligands of beta2-adrenergic receptor (AID 485366)
Sequence of Beta-2 adrenergic receptor (Homo sapiens) (P07550 whole entry, looked up): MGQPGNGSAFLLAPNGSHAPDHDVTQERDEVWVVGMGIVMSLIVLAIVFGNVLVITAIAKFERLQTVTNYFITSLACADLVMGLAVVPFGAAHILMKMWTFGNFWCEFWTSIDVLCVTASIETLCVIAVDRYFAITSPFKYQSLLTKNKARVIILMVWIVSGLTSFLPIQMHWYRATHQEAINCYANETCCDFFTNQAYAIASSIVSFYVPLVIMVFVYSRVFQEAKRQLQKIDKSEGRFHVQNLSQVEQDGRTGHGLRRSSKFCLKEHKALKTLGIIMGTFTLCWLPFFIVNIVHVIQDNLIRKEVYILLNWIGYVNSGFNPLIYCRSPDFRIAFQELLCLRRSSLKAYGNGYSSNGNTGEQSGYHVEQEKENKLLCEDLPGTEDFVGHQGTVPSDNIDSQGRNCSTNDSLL
Method in brief: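 Tango cells expressing recombinant beta2-AR and beta-arrestin with tTA-driven luciferase, in DMEM with 1% FBS. Compounds were titrated up to 46 microM for 18 hr at 37 degrees C. Luminescence was read 15 min after substrate; curves were fitted and class-assigned.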

[9] = target: Thioredoxin reductase 1, cytoplasmic (Rattus norvegicus) (UniProt O89049); assay: qHTS Assay for Substrates of Mammalian Selenoprotein Thioredoxin Reductase 1 (TrxR1) (AID 488772);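 also: NADPH fluorescence in the first read after selenite addition and not the 8 min delta; series mostly up to about 57 µM; a drop in NADPH fluorescence below the no-compound background marks a TrxR1 substrate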
Sequence of Thioredoxin reductase 1, cytoplasmic (Rattus norvegicus) (O89049 whole entry, looked up): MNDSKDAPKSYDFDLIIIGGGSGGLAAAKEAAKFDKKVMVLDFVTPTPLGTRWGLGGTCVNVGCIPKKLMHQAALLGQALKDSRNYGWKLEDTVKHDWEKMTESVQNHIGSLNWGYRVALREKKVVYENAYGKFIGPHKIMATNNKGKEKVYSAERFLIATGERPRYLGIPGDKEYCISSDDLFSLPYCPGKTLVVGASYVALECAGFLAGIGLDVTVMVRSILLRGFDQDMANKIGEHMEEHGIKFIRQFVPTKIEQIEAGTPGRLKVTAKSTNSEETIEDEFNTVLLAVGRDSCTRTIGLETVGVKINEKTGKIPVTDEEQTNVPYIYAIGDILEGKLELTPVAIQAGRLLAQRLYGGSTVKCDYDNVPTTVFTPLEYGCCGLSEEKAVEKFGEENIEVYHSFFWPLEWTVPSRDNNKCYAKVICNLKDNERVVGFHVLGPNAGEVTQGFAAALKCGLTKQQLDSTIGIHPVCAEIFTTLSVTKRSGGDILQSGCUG
Method in brief: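 Quantitative HTS in Tris-HCl buffer at pH 7.5 with EDTA and Tween-20, using rat TrxR1, 400 uM NADPH and 400 uM selenite (final). A fall in initial NADPH fluorescence relative to background marked substrate behaviour.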

[10] = target: Thioredoxin reductase 1, cytoplasmic (Rattus norvegicus) (UniProt O89049); assay: qHTS Assay for Inhibitors of Mammalian Selenoprotein Thioredoxin Reductase 1 (TrxR1) (AID 488773); conditions: Potency: inhibition; also: nearly all actives have a fitted effect of over 40% in size; also: potency is read from the fitted curve at half-maximal effect
Method in brief: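 Steps: enzyme (90 nM) plus NADPH (400 uM final), 5 min at ~22 deg C; compound added, 15 min; selenite (400 uM final) added; fluorescence followed for 8 min. Concentration-response curves derived from the normalized delta values.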

[11] = target: Flap endonuclease 1 (Homo sapiens) (UniProt P39748); assay: qHTS Validation Assay for the Inhibitors of Human Flap endonuclease 1 (FEN1) (AID 488816)
Sequence of Flap endonuclease 1 (Homo sapiens) (P39748 whole entry, looked up): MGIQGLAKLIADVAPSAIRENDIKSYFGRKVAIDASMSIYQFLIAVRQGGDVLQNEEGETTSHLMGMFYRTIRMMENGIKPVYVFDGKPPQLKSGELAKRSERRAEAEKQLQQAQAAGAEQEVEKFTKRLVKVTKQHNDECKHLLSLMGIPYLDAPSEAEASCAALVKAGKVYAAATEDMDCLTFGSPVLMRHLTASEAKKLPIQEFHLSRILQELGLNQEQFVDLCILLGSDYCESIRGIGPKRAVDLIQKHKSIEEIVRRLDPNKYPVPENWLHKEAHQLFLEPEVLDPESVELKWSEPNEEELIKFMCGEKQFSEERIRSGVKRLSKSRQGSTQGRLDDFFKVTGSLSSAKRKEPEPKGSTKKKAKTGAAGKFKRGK
Method in brief: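 FEN1, dispensed as a 10 nM reagent, was preincubated with pin-transferred compounds for 15 min at room temperature before substrate was added (50 nM final). Plates were read at 0 and 15 min, and a four-parameter Hill equation was fitted to the concentration-response data.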

[12] = target: M-phase phosphoprotein 8 (Homo sapiens) (UniProt Q99549); assay: qHTS Validation Assay for Inhibitors for MPP8 Chromodomain Interactions with Methylated Histone Tails (AID 488949); also: top concentration of the series differs between compounds; nearly all actives have a fitted effect of over 55% in size
Sequence of M-phase phosphoprotein 8 (Homo sapiens) (Q99549 whole entry, looked up): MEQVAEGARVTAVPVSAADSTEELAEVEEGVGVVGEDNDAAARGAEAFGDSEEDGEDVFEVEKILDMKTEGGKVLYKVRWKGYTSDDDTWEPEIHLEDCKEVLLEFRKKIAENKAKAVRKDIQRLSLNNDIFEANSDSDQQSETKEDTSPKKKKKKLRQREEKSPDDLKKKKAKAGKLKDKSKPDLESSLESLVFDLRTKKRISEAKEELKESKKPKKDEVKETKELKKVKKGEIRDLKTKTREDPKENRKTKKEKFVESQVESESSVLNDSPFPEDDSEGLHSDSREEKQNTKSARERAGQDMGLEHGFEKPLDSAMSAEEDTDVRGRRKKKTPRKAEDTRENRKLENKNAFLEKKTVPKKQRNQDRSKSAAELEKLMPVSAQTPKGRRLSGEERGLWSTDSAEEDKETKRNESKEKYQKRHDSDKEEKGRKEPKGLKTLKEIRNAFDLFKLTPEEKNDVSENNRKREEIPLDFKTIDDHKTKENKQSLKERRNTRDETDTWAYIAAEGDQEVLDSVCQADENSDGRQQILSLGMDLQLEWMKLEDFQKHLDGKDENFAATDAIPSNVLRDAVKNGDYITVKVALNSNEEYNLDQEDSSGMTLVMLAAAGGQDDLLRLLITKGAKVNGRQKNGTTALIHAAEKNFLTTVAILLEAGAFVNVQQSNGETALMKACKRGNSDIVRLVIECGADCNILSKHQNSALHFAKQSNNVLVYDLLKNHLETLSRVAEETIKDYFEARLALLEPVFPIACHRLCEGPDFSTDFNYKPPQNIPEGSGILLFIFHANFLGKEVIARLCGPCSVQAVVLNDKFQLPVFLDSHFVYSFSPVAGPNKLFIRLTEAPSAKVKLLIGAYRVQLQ
Method in brief: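 MPP8 (50 nM) was pre-bound to 50 nM biotinylated H3(1-18)K9me3 peptide in PBS pH 7.4 with 0.01% Tween-20. Compounds were then added for 30 min at room temperature, and complex disruption was read by AlphaScreen with streptavidin donor and nickel-chelate acceptor beads.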

[13] = Validation screen for inhibitors of Lassa infection (AID 463096; calls by dose curve)
[14] = Validation screen for small molecules that induce DNA re-replication in MCF 10A normal breast cells (AID 463097); also: nearly all actives have a fitted effect of over 60% in size
Method in brief: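 MCF 10A cells exposed to compound 48 hr at 37 C, 5% CO2, then Hoechst-stained 40 min. Laser-scanning imaging of nuclear DNA content (405 nm ex, 500-530 nm em); re-replication scored as rise in nuclei with elevated fluorescence intensity.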

[15] = target: Ubiquitin carboxyl-terminal hydrolase 2 (Homo sapiens) (UniProt O75604); assay: qHTS Validation Assay for Inhibitors of Ubiquitin-specific Protease USP2a Using CHOP2 as the Reporter (AID 463106)
Sequence of Ubiquitin carboxyl-terminal hydrolase 2 (Homo sapiens) (O75604 whole entry, looked up): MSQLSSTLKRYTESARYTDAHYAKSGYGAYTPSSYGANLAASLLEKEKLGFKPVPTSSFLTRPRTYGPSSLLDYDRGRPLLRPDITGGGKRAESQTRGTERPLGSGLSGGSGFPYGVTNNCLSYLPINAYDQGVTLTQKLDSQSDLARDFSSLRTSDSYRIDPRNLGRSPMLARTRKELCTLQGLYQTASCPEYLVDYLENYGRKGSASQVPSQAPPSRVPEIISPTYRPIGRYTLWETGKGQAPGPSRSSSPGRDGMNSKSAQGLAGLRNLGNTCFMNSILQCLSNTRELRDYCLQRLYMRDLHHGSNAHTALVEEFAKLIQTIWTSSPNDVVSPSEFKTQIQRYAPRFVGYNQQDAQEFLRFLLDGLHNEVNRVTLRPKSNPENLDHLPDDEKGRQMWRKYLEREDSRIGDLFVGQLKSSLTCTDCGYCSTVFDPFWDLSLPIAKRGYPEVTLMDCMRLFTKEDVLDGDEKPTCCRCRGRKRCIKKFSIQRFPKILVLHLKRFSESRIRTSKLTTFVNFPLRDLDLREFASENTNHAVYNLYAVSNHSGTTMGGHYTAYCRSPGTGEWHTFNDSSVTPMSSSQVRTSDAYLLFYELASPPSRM
Method in brief: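 USP2 core (10nM final) was preincubated with compound for 30min at RT in 20mM Tris-HCl pH 8.0, 2mM CaCl2, 2mM beta-mercaptoethanol, 0.05% CHAPS. Ub-CHOP2 and reporter substrate (25nM each) were added, and fluorescence (Ex 485/Em 531nm) was read after 60min.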

[16] = target: ATP-dependent 6-phosphofructokinase (Trypanosoma brucei brucei) (UniProt O15648); assay: qHTS Validation Assay to Find Inhibitors of T. brucei phosphofructokinase (AID 485368)
Method in brief: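 Activity was read as ADP production by luminescence (ADP-Glo) after 45 min at room temperature. The enzyme was 1.25nM PFK in 0.1M TEA pH 8.0 with 0.5 mM F6P, 0.1mM ATP and 5 mM MgCl2. Compounds were titrated up to 57 uM and % activity normalized to no-enzyme and full-enzyme controls.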

[17] = Quantitative high throughput screen for delayed death inhibitors of the malarial parasite plastid, 96 hour incubation (AID 488745); also: series mostly up to about 29 µM; nearly all actives have a fitted effect of over 70% in size
Method in brief: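 P. falciparum carrying an integrated firefly luciferase reporter, grown in erythrocytes (2% hematocrit, 0.1% parasitemia final) in RPMI 1640/0.5% Albumax, was exposed to compound for 96 h (two generations) at 37 C, 5% CO2. Luminescence decrease indicated growth inhibition.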

[18] = target: Chromobox protein homolog 1 (Homo sapiens) (UniProt P83916); assay: qHTS Validation Assay for Inhibitors of HP1-beta Chromodomain Interactions with Methylated Histone Tails (AID 488953); also: nearly all actives have a fitted effect of over 50% in size; also: potency is read from the fitted curve at half-maximal effect
Sequence of Chromobox protein homolog 1 (Homo sapiens) (P83916 whole entry, looked up): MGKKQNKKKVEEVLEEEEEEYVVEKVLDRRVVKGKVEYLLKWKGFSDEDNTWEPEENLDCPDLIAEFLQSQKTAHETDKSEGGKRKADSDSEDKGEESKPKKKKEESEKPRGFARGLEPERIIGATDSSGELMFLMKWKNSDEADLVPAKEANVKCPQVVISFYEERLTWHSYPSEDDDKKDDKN
Method in brief: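 HP1-beta (50 nM) was preincubated 30 min at room temperature with biotinylated H3(1-18)K9me3 peptide (50 nM) in PBS pH 7.4, 0.01% Tween-20, then with compounds 30 min. AlphaScreen signal was read after streptavidin donor/nickel chelate acceptor beads (10 ug/mL final).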

[19] = Quantitative high throughput screen for delayed death inhibitors of the malarial parasite plastid, 48 hour incubation (AID 488752); also: nearly all actives have a fitted effect of over 65% in size; also: potency is read from the fitted curve at half-maximal effect
Method in brief: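 Erythrocytes infected with P. falciparum carrying an integrated firefly luciferase reporter (2% hematocrit, 0.1% parasitemia final) were exposed to compounds in RPMI 1640/0.5% Albumax for 48 h at 37 C, 5% CO2. Growth inhibition was scored as reduced luminescence.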

| Compound | Potency [1] | Potency [2] | Potency [3] | Potency [4] | Potency [5] | outcome [6] | Potency [7] | outcome [8] | outcome [9] | Potency [10] | Potency [11] | Potency [12] | Potency [13] | Potency [14] | Potency [15] | Potency [16] | Potency [17] | Potency [18] | Potency [19] |
| --- | --- | --- | --- | --- | --- | --- | --- | --- | --- | --- | --- | --- | --- | --- | --- | --- | --- | --- | --- |
| CC(=O)OCC1=C(C(=O)O)N2C(=O)[C@@H](NC(=O)CCC[C@@H](N)C(=O)O)[C@H]2SC1 | inactive | inactive | inactive | inactive | inactive | inactive | inactive | inactive | inactive | inactive | inactive | inactive |  |  |  |  |  |  |  |
| CN1C2CCC1CC(OC(c1ccccc1)c1ccccc1N)C2 (centres undefined) | inactive | inactive | inactive |  | inactive | inactive | inactive | inactive | inactive | inactive | inactive | inactive | inactive | inactive | inactive | inactive | inactive |  |  |
| CC(C)(O)[C@@H]1C2OC(=O)[C@@H]1[C@]1(O)C[C@H]3O[C@]34C(=O)O[C@H]2[C@]14C (tested in a mixture with another compound) | inactive | inactive | inactive | inactive | inactive | inactive | inactive | inactive | inactive | inactive | inactive | inactive |  |  |  | inactive |  |  |  |
| CCN1C[C@@]2(COC)C3[C@@H](OC)C4[C@@H]1C3([C@@H]1C[C@]3(O)[C@H](OC(=O)c5ccccc5)[C@@H]1[C@]4(OC(C)=O)[C@@H](O)[C@@H]3OC)[C@H](OC)C[C@H]2O | inactive | inactive | inactive | inactive | inactive | inactive | inactive | inactive | inactive |  | inactive | inactive |  |  | inactive | inactive |  | inactive |  |
| CCNC(=O)[C@H]1O[C@@H](n2cnc3c(N)ncnc32)[C@H](O)[C@@H]1O | inactive | inactive | inactive | inactive | inactive | inactive |  | inactive | inactive |  |  | inactive |  |  | inactive | inactive |  |  |  |
| COc1ccc2c(c1)[C@@]13CCCC[C@H]1[C@@H](C2)NCC3 | inactive | inactive | inactive | inactive | inactive | inactive |  | inactive | inactive |  | inactive | inactive |  | inactive | inactive | inactive | inactive | inactive |  |
| Nc1ccc(CCN2CCN(c3cccc(C(F)(F)F)c3)CC2)cc1 | inactive | inactive | inactive |  | inactive | inactive | inactive | inactive | inactive |  | inactive | inactive | inactive | inactive | inactive | inactive |  |  | inactive |
| CC(=O)c1c(O)c(C)c(O)c(Cc2c(O)c3c(c(C(=O)/C=C/c4ccccc4)c2O)OC(C)(C)C=C3)c1O | inactive | inactive | inactive | inactive | 18.9 µM (active) | inactive | inactive | inactive | inactive | 2.12 µM (active) |  |  |  |  | inactive |  |  | 12.6 µM (active) | 14.7 µM (active) |
| C[C@@H]1O[C@@H](O[C@H]2C[C@@H](O)[C@]3(CO)[C@@H]4C(CC[C@]3(O)C2)[C@@]2(O)CC[C@H]([C@@H]3COC(=O)C3)[C@@]2(C)C[C@H]4O)[C@H](O)[C@H](O)[C@H]1O (some centres undefined) | inactive | inactive | inactive | inactive | inactive | inactive |  | inactive | inactive | inactive |  | inactive |  |  |  | inactive |  | inactive |  |
| C=CCN(C1=NCCN1)c1c(Cl)cccc1Cl | inactive | inactive | inactive | inactive |  | inactive | inactive | inactive | inactive |  | inactive | inactive |  |  | inactive | inactive |  | inactive |  |
| N[C@@H](Cn1oc(=O)[nH]c1=O)C(=O)O | inactive | inactive | inactive | inactive | inactive | inactive | inactive | inactive | inactive | inactive |  | inactive |  | inactive | inactive | inactive | inactive | inactive | inactive |
| Clc1cc(I)cc(Cl)c1NC1=NCCN1 | inactive | inactive | inactive | inactive |  | inactive | inactive | inactive | inactive | inactive | inactive | inactive |  | inactive | inactive |  | inactive | inactive | inactive |
| Cc1cc([C@@H]2CCCN2C)on1 | inactive | inactive | inactive | inactive | inactive | inactive | inactive | inactive | inactive | inactive |  | inactive |  |  | inactive |  |  | inactive |  |
| O=[N+]([O-])c1ccc2nc(N3CCNCC3)ccc2c1 | inactive | inactive | inactive | inactive | inactive | inactive |  | inactive | inactive | inactive |  | inactive |  | inactive | inactive |  | inactive |  |  |
| O=[N+]([O-])c1cc(O)c(O)c([N+](=O)[O-])c1 | inactive | inactive | inactive | inactive |  | inactive | inactive | inactive | inactive | inactive | inactive | inactive |  | inactive | inactive |  | inactive | inactive | inactive |
